Several values for one entry are separate records, joined by “and”; a condition that tells them apart may be missing. Equal entries are not always repeated. This is part of a sample that, as a whole, favours compounds with a hit. Of some 83,000 tested, about 20% had one in any assay.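 Testing used 96-well plates and a 48-hour single-concentration exposure. Example: -40 means 40% of the starting cells died.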 Unmarked numbers belong to inactive results. Activity calls are given as the source filed them. How the source made its calls: active means growth percent below 10; inactive means the rest.
What follows are molecules tested on MDA-MB-468 breast (assay: NCI-60 one-dose screen, 48 h (100 = growth as untreated, 0 = no growth, -100 = all killed)). Conditions: 10 µM unless noted.

First: O=C1OC(c2ccc(F)cc2)CC1CN1CCOCC1 (stereo not given)
Second: Cc1ccc(Cl)cc1N1CCN(C(=O)[C@@H]2C[C@@H]2c2ccc(F)cc2)CC1
The growth of the first is higher: 95.8% for the first, 75.3% for the second.

First: COc1cc2nc(-c3ccc(Cl)cc3)cc(OCCCNCC3CCCO3)c2cc1OC (stereo not given)
Second: COc1cccc(C(=O)Nc2ccc(CN3CCc4nc5cc(OC)c(OC)cc5cc43)cc2)c1
The growth of the first is lower: 46.2% for the first, 63.6% for the second.

Going from N=S(=O)(NC(=O)c1ccc(Cl)cc1Cl)c1ccc(Br)s1 (stereo not given) to O=C(CC1Sc2ccccc2NC1=O)NNc1cccc(Cl)c1Cl (stereo not given), the growth rises from 92.8% to 95.2%.

Going from Cn1ccnc1C(=O)/C=C/c1ccc(C(=O)Nc2ccccc2F)cc1 to O=C(/C=C/c1cccnc1)c1ccccc1, the growth rises from 22.3% to 99.2%.

Going from c1ccc(Cc2ccccc2)cc1 to COc1ccc(/C=C(\C#N)c2ccccc2)cc1, the growth falls from 92.9% to 91.2%.

Compared with COc1ccc(NC(=O)c2sc3nc4c(cc3c2N)CCCC4)cc1, COc1ccc(/C=N/Nc2cc(=O)[nH]c3ccc(C)cc23)cc1 is higher in growth: 13.6% for the first, 101% for the second.

Going from COC(=O)C(Cc1ccccc1)NC(=O)NC(=O)NC(=O)CI (stereo not given) to Cc1c(C(=O)N[C@@H](Cc2ccccc2)C(=O)C(=O)NCc2ccc(F)cc2)[nH]c2ccccc2c1=O, the growth rises from 82.8% to 94.5%.

Compared with S=C1CCSC(=S)N1CCCN1C(=S)CCSC1=S, N#Cc1c(-c2ccccc2)nc(SCC(=O)N2CCOCC2)[nH]c1=O is higher in growth: 37.8% for the first, 108% for the second.

First: C=C1CCC2C3(C)COC(C)(C)OC3CCC2(C)C1C/C=C1/C(=O)OCC1Oc1ccccc1OC (stereo not given)
Second: C[C@H]1[C@H]2[C@H]3CC[C@@H]4[C@@]5(C)C/C(=C/c6ccco6)C(=O)C(C)(C)[C@@H]5CC[C@@]4(C)[C@]3(C)CC[C@]23CO[C@]1(C)[C@@H](C(=O)/C=C\c1ccco1)C3
The growth of the first is lower: 60.6% for the first, 76.3% for the second.

Compared with O=[N+]([O-])c1ccc(-c2cn3nc(-c4c[nH]c5ccccc45)sc3n2)cc1, c1ccc2cc(Cn3cc(CSc4nc5ccccc5s4)nn3)ccc2c1 is higher in growth: 96% for the first, 106% for the second.

Compared with COc1cc(/C(C)=C(\c2ccc(Cl)cc2)c2ccc(OCCN(C)C)cc2)ccc1F, O=C(Nc1ccc(Cl)cc1)c1cc2ccccc2cc1OP(=O)(O)O is higher in growth: 45.6% for the first, 71.3% for the second.

First: CCCC(=O)Oc1ccc2ccccc2c1
Second: NCCNc1nc2ccccc2c2c(=O)c3cc(F)ccc3sc12
The growth of the first is higher: 94% for the first, 67.2% for the second.

First: Ic1ccccc1I
Second: Cc1ccc2nc(Cl)cc(=O)n2c1
The growth of the first is lower: 98.9% for the first, 112% for the second.

First: [O-]/[N+](=C\c1ccc(-n2cc(Cc3ccccc3Cc3cn(-c4ccc(/C=[N+](/[O-])c5ccccc5)cc4)nn3)nn2)cc1)c1ccccc1
Second: O=C(O)c1ccc(-n2cc(/C=N/Nc3ccccc3F)c(-c3ccc(O)cc3)n2)cc1
The growth of the first is higher: 96.6% for the first, 78.3% for the second.

First: CCOC(=O)c1cnc(SCC)nc1SC#N
Second: CCOC(=O)c1c(C)oc(C)c(C(=O)OCC)c1=O
The growth of the first is higher: 124% for the first, 103% for the second.

First: COCCCNc1nc(NC(=O)c2ccc(F)cc2C)cc(-c2cccnc2)n1
Second: Cn1cc(-c2csc(-c3cn(C(=O)OC(C)(C)C)c4ccc(Br)cc34)n2)c2cccnc21
The growth of the first is higher: 111% for the first, 104% for the second.

First: Cc1ccc(S(=O)(=O)NC(=O)NCCSSCCNC(=O)NS(=O)(=O)c2ccc(C)cc2)cc1
Second: CC1(C)C(=O)/C(=C\c2ccc(C(F)(F)F)cc2)C[C@]2(C)[C@H]3CC[C@@H]4[C@H]5[C@H](C(=O)/C=C/c6ccc(C(F)(F)F)cc6)CC[C@]5(CO)CC[C@@]4(C)[C@]3(C)CC[C@@H]12
The growth of the first is lower: 97.6% for the first, 104% for the second.

For C=C(c1ccc(N(C)C)cc1)c1ccc(N(C)C)cc1, the growth was -30.9% (active).
For CC(=O)c1ccccc1O, the growth was 101% and 103% and 108%.
In the case of CC[C@@]1(O)C(=O)OCc2c1cc1n(c2=O)Cc2c-1nc1ccccc1c2/C=N/OC(C)(C)C, the growth is reported as -44.5% (active).
Cn1cc(-c2csc(-c3cn(C)c4ncccc34)n2)c2cccnc21 was tested, and the growth was -10.8% (active).
With O=C(Nc1ccc(Br)cc1)Nc1nc2ccc([N+](=O)[O-])cc2s1 the growth was -29% (active).
CCOC(=O)C1=C(N)Oc2cc(OC)ccc2C1c1ccc(F)c(F)c1 (stereo not given) was tested, and the growth was -37.8% (active).

— PubChem BioAssay (NCI)
